The nature of assay [1]: small molecules captured by biotinylated probe aFSTL3 – biochemical, small-molecule microarray, fluorescence 635/667, stem cell growth factor project, primary screen (AID 1064).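 Also: measures binding of the biotinylated anti-FSTL3 antibody to printed compounds.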 Conditions: higher = more signal.
The nature of assay [2]: binders from COS7 lysate, DM2A8 probe, primary screen, torsin A project, cell lysate, small-molecule microarray, fluorescence 635/667 (AID 1065). Conditions: higher = more signal, COS7 lysate expressing mutant human TOR1A.
Assay [3] is described as follows: small molecules captured by biotinylated probe aFGF2 – biochemical, small-molecule microarray, fluorescence 635/667, stem cell growth factor project, primary screen (AID 1067).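 Also: measures binding of biotinylated aFGF2 protein to printed compounds on slides; z-score merges feature fluorescence and signal-to-noise across triplicate slides.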 Particulars: higher = more signal.
Assay [4] in a line: small molecules captured by biotinylated probe aFGF10 – biochemical, small-molecule microarray, fluorescence 635/667, stem cell growth factor project, primary screen (AID 1071).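 Also: score merges 667 nm spot intensity and signal to noise from triplicate slides.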 Conditions: higher = more signal.
The target of assay [5] is Neurogenic locus notch homolog protein 2 (Homo sapiens) (UniProt Q04721). Description: small molecules binding Notch2 protein – biochemical, small-molecule microarray, 635 nm fluorescence, stem cell growth factors, primary screen (AID 1073). Particulars: higher = more signal.
Neurogenic locus notch homolog protein 2 (Homo sapiens), sequence (Q04721 whole entry, looked up, canonical isoform): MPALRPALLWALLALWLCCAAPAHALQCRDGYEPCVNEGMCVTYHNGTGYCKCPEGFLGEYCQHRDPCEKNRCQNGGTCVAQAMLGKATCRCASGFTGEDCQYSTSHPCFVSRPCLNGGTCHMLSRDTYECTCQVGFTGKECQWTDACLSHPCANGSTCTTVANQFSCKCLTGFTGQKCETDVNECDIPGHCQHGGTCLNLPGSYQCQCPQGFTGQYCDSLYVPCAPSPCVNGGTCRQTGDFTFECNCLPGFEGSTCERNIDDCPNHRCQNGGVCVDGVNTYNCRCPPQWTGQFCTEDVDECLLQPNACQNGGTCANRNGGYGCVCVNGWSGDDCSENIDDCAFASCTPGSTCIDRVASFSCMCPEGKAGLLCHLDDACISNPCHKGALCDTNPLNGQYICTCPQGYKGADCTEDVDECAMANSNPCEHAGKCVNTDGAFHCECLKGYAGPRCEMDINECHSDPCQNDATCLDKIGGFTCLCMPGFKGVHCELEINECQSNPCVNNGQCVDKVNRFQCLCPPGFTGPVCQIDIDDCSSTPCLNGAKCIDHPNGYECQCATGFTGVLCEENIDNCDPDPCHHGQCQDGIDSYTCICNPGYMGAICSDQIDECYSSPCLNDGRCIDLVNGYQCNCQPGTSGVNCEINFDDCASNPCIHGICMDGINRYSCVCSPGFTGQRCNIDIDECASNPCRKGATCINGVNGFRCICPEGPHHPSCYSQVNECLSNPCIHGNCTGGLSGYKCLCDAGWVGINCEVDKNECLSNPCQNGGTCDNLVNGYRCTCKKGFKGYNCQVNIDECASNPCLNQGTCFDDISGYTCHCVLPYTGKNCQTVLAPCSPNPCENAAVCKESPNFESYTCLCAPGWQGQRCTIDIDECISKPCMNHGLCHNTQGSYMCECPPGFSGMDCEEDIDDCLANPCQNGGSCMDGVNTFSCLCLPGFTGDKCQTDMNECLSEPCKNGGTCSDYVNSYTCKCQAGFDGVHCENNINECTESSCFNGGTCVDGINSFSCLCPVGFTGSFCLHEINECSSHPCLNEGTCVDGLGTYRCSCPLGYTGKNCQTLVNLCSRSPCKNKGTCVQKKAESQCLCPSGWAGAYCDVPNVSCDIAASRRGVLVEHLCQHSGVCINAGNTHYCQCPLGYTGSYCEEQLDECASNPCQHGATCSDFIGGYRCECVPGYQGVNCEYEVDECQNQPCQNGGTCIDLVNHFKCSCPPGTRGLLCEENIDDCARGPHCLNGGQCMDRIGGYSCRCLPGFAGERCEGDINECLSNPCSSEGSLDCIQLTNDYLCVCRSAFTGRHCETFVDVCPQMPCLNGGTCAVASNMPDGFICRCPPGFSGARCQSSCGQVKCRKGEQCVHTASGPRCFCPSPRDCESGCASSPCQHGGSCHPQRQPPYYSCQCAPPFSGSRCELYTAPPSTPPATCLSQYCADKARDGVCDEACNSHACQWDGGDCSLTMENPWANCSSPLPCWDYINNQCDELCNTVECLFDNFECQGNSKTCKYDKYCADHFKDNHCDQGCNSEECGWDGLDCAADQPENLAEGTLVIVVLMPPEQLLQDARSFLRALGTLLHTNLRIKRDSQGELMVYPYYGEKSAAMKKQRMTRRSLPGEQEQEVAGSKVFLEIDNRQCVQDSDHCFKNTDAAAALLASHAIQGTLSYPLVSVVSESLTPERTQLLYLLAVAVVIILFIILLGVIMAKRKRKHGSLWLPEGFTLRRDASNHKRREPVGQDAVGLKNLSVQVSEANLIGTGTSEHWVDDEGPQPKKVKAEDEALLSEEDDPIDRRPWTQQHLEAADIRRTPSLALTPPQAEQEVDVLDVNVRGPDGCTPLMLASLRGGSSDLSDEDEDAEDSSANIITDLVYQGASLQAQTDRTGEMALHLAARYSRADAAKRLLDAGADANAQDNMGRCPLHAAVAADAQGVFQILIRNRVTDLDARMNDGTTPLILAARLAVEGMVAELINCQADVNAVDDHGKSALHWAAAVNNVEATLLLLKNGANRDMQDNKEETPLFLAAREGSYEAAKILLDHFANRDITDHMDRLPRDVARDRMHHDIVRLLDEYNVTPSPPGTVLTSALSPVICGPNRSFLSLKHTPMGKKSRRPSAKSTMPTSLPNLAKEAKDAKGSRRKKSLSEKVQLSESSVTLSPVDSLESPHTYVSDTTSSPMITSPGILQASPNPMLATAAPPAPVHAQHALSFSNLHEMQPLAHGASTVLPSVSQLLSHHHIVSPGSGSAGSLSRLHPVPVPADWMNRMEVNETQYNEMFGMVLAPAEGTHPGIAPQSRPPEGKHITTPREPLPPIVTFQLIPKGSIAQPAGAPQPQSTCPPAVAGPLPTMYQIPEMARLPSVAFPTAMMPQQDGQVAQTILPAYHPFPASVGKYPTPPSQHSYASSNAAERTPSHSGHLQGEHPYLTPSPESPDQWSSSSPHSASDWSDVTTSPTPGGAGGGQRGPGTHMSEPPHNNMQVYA
Assay [6] concerns the target Pro-neuregulin-1, membrane-bound isoform (Homo sapiens) (UniProt Q02297). In words: small molecules binding neuregulin-1 protein – biochemical, small-molecule microarray, fluorescence 635/667, psychiatric disease protein project, primary screen (AID 1075).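 Also: score combines 667 nm spot fluorescence with signal to noise.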 Particulars: NRG1 binding, 635 nm fluorescence, higher = more signal.
Assay [7] relates to Neuregulin-1 EGF-like domain. In words: small molecules binding NRG1 EGF domain – biochemical, small-molecule microarray, 635 nm fluorescence, primary screen (AID 1081).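 Also: binding of the protein to compounds printed on small-molecule microarray slides.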 Conditions: higher = more signal.
A short description of assay [8]: FRG1 expression reporter modulators in myotubes – cell-based, C2C12 myotubes, firefly/Renilla luciferase, luminescence, FRG1 inhibition for FSHD, primary screen (AID 1084). Particulars: FRG1 promoter luciferase, higher = more signal, called active from +8 up or from −8 down.
Assay [9] in a line: small molecules captured by biotinylated probe aFST – biochemical, small-molecule microarray, fluorescence 635/667, stem cell growth factor project, primary screen (AID 1086).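 Also: score merges 667 nm fluorescence with signal-to-noise of each printed compound spot.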 Particulars: higher = more signal.
The nature of assay [10]: binders of probe aHhip on microarray, primary screen, stem cell growth factor project, biochemical, small-molecule microarray, fluorescence 635/667 (AID 1087).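 Also: score merges spot fluorescence at 667nm with spot signal to noise ratio.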 Conditions: higher = more signal.
Assay [11] concerns PRMT1 (protein arginine N-methyltransferase 1). In words: small molecules binding arginine methyltransferase PRMT1 – biochemical, small-molecule microarray, 635 nm fluorescence, primary screen (AID 1088).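 Also: binding of Prmt1 protein to compounds spotted on small-molecule microarray slides.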 Particulars: higher = more signal.
Assay [12] can be described thus: growth effects on S. cerevisiae YJM789 – YJM789 clinical isolate, OD600, 24 h, basal, primary screen (AID 1089).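 Also: growth of clinical yeast isolate S. cerevisiae YJM 789 seeded 1000 cells per well; test concentration not given here.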 Particulars: higher = more signal, called active from +8 up or from −8 down.
Assay [13] can be described thus: S. pombe growth modifiers, basal conditions – strain 972, OD600, 24 h, no modulator, primary screen (AID 1090).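 Also: basal condition with compound alone and no growth modifier present; test concentration not given here.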 Conditions: S. pombe 972 growth, higher = more signal, called active from +8 up or from −8 down.
Assay [14] is described as follows: budding yeast growth modifiers under rapamycin – strain BY4716, OD600, 96 h, primary screen (AID 1091). Also: test concentration not given here. Conditions: S. cerevisiae BY4716 + rapamycin, higher = more signal, called active from +8 up or from −8 down.
Assay [15] has as its target Torsin-1A-interacting protein 2 (Homo sapiens) (UniProt Q8NFQ8). Description: small molecules binding lysate-expressed LULL1 – cell lysate, human LULL1 lysate, 635/667 nm fluorescence, primary screen (AID 1092).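 Also: probe is lysate of COS7 cells overexpressing human LULL1; score merges per-feature 667 nm fluorescence with signal-to-noise.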 Conditions: small-molecule microarray, hLULL1 lysate binding, 635 nm fluorescence; higher = more signal.
The nature of assay [16]: optical density change of DRC41 E. coli – strain DRC41, OD650, 24 h, E. coli filamentation project, primary screen (AID 1093).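 Also: MC1000 strain lacking acrAB efflux and sulA so SOS filamentation is blocked; test concentration not given here.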 Conditions: E. coli DRC41 growth, higher = more signal, called active from +8 up or from −8 down.
Assay [17] can be described thus: probe aLefty2 binding to arrayed compounds – biochemical, biotinylated probe, 635/667 nm fluorescence, primary screen (AID 1094).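 Also: score merges spot fluorescence near 667 nm with spot signal-to-noise ratio.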 Particulars: small-molecule microarray, higher = more signal.
Assay [18] has as its system Noggin (protein binding on small-molecule microarray). In words: small molecules binding Noggin protein – biochemical, 635/667 nm fluorescence, primary screen (AID 1095).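 Also: score merges 667 nm feature fluorescence with signal to noise over triplicate slides.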 Particulars: 635 nm fluorescence, higher = more signal.
For assay [19], the target named is Neurogenic locus notch homolog protein 3 (Homo sapiens) (UniProt Q9UM47). Description: small molecules binding NOTCH3 protein – biochemical, 635/667 nm fluorescence, primary screen (AID 1096). Particulars: small-molecule microarray, 635 nm fluorescence, higher = more signal.
Neurogenic locus notch homolog protein 3 (Homo sapiens), sequence (Q9UM47 whole entry, looked up): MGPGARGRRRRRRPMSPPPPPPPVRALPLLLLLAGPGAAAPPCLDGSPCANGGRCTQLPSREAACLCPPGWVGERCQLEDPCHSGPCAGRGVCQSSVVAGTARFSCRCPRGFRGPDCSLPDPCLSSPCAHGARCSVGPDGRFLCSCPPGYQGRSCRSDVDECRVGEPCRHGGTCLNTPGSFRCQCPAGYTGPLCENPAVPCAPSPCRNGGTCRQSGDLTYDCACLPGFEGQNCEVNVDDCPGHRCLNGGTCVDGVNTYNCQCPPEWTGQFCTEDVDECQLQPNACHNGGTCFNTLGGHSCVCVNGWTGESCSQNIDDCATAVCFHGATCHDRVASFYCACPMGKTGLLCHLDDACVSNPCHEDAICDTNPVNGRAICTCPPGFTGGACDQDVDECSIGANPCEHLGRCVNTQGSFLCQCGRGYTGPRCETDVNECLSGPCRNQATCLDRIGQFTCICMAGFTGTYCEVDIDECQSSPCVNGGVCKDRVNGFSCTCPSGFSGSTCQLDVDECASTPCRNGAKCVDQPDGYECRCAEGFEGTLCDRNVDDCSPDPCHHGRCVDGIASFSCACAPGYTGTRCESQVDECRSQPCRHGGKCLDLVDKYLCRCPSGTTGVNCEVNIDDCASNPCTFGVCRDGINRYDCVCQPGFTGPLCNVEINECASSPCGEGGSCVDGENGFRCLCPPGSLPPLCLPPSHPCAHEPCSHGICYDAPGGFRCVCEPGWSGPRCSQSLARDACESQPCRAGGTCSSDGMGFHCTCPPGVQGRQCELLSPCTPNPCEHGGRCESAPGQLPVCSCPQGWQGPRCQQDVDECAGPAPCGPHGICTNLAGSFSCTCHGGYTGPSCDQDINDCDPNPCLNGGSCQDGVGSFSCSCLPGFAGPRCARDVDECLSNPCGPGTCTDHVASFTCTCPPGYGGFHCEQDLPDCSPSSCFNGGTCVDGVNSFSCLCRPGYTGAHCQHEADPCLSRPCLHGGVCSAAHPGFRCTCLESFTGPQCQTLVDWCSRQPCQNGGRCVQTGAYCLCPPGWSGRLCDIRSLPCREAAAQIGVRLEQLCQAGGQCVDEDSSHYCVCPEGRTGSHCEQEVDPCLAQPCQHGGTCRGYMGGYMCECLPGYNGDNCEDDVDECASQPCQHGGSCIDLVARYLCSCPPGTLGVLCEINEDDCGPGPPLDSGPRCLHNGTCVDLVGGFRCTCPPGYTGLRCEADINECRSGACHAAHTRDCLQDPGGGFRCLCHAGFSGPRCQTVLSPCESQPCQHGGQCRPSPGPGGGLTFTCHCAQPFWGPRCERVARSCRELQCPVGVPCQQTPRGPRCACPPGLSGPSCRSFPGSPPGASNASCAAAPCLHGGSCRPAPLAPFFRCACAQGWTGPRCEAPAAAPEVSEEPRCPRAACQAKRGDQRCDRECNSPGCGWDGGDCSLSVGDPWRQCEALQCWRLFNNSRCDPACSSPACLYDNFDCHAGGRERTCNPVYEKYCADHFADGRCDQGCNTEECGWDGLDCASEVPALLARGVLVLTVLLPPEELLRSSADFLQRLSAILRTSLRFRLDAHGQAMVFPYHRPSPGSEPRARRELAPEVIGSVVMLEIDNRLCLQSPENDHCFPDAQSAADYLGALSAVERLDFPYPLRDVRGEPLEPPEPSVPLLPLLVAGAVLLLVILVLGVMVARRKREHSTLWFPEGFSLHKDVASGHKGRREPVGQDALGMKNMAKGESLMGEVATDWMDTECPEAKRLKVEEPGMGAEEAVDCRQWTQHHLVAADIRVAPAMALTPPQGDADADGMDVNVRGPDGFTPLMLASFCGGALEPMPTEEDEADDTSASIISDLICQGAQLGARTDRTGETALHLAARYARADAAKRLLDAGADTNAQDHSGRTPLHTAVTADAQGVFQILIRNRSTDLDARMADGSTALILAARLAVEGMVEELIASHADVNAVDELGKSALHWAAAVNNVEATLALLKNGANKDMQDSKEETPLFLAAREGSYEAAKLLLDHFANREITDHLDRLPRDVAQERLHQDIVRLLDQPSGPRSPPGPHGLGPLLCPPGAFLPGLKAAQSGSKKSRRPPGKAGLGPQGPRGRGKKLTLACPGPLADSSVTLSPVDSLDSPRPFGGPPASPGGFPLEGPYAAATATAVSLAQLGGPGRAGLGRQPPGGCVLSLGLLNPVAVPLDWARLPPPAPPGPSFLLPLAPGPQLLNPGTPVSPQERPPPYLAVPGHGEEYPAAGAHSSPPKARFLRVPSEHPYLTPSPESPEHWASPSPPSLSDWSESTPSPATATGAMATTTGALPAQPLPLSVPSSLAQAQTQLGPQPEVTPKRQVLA
Assay [20] in a line: probe aEGFR binding to arrayed compounds – biochemical, biotinylated probe, 635/667 nm fluorescence, primary screen (AID 1097).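 Also: probe is a biotinylated anti-EGFR antibody binding compounds printed on slides; score combines fluorescence near 667 nm and signal to noise of each spot.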 Conditions: small-molecule microarray, higher = more signal.

Calls of active or inactive are those of the source.

Regarding `CCCCN1CC=CC23O[C@@H]4C=CCOC(=O)[C@@H]4[C@H]2C(=O)N(C(CO)C(C)C)[C@@H]3C1=O` (stereo not given in full), the composite z-score is 0.0186 in assay [1]; -0.438 in assay [2]; -0.124 in [3]; -0.275 in assay [4]; -0.758 in assay [5]; -0.397 in assay [6]. Besides, the composite z-score is -0.0125 in assay [7]; -0.288 in assay [9]; -0.13 in assay [10]; -0.453 in assay [11]; -1.06 in assay [15]; -0.118 in [17]. Moreover, the composite z-score in assay [18] was -0.319; in assay [19] it was -0.743; in [20] it was -0.217. Further, the z-score in assay [8] was 0.353 (inactive); in assay [12], -0.161 (inactive); in assay [13] it was -0.325 (inactive); in assay [14], 0.752 (inactive); in [16], -0.505 (inactive).
Take `COc1ccc([Si](C)(C)[C@H]2[C@H](CCn3cc([C@H](O)c4ccccc4)nn3)O[C@@]3(C(=O)N(C)c4c(Br)cc(C)cc43)[C@@H]2C)cc1`: the composite z-score was -0.0258 in [1]; 0.48 in assay [2]; -0.113 in [3]; -0.327 in assay [4]; -0.442 in [5]; 0.218 in [6]. Further, the composite z-score in assay [7] was 0.881; in [9], -0.438; in assay [10], -0.0994; in assay [11] it was 0.661; in [15], -0.168; in assay [17], -0.138. Further, the results for the composite z-score in assay [18], in assay [19] and in assay [20] were 1.96, -0.615 and -0.179, respectively. For the same compound, the z-score in assay [8] was -0.905 (inactive); in assay [12], 0.31 (inactive); in assay [13], 0.467 (inactive); in assay [14] it was 1.34 (inactive); in assay [16], 0.832 (inactive).
With `CN(C)CCCC[C@@H]1NC(=O)[C@@H]2C[C@H](C(=O)NCCCCCCNC(=O)CS)[C@H](c3cccc(OCCO)c3)N2C1=O`, the composite z-score in assay [1] was 0.0594; in [2], 0.353; in assay [3], -0.0621; in assay [4] it was 0.628; in assay [5] it was -0.453; in assay [6], 0.67. Also, the composite z-score in assay [7] was 0.838; in [9], 0.123; in assay [10] it was 0.0373; in assay [11], 1.39; in assay [15] it was 1.18; in [17] it was 0.0575. For the same compound, the composite z-score was 0.333 in assay [18], 0.131 in assay [19] and 0.124 in [20]. Moreover, the z-score is -0.786 (inactive) in assay [8]; -0.283 (inactive) in assay [12]; -0.0576 (inactive) in assay [13]; -0.471 (inactive) in assay [14]; -0.142 (inactive) in [16].
With `O=C1O[C@@H](c2ccccc2)[C@@H](c2ccccc2)N2[C@@H](c3ccc(OCCO)cc3)[C@]3(C(=O)Nc4ccc(C#CCCO)cc43)[C@@H](C(=O)Nc3nc4ccccc4s3)[C@H]12`, the composite z-score in assay [1] was 0.0758; in assay [2] it was 0.482; in assay [3], -0.0316; in assay [4], 0.444; in [5], 1.03; in [6], 1.14. Besides, the composite z-score in assay [7] was 1.07; in assay [9] it was 1.27; in assay [10] it was -0.0241; in assay [11], 1.5; in assay [15], 3.06; in assay [17] it was -0.0826. In addition, the composite z-score in [18] is 0.677; in assay [19], 1.06; in assay [20], -0.0531. For the same compound, the z-score was 0.28 (inactive) in assay [8]; 1.32 (inactive) in assay [12]; 0.415 (inactive) in assay [13]; 1.72 (inactive) in [14]; 2.55 (inactive) in assay [16].
Consider `COc1ccc(CCNC(=O)[C@@H]2c3ccccc3C(=O)N(CC34CC5CC(CC(C5)C3)C4)[C@H]2c2ccc(CO)cc2)cc1`, for which the composite z-score in assay [1] was -0.227; in assay [2], 0.0668; in [3], 0.257; in assay [4], 0.239; in assay [5], 0.703; in assay [6] it was 1.09. The composite z-score is 1.24 in [7]; -0.0095 in assay [9]; 0.0972 in [10]; 1.12 in [11]; 2.45 in [15]; -0.297 in [17]. Also, the composite z-score in assay [18] is 1.92; in [19] it was 1.06; in assay [20], -0.0828. For the same compound, the z-score in assay [8] is -1.89 (inactive); in assay [12], -0.543 (inactive); in assay [13], -0.817 (inactive); in [14] it was -0.13 (inactive); in assay [16] it was 0.573 (inactive).

The record behind these values is PubChem BioAssay.
